Assay results reported in PubChem BioAssay (NCI).
About 83,000 compounds went through this panel and 20% of them were active in at least one assay; those are over-represented in the sample as a whole.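 Results are percent growth after 48 hours of single-concentration exposure. 100 means growth as in untreated cells, lower positive values show inhibition; negative values down to -100 show cell death.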 A number with no mark means an inactive call. Calls of active or inactive are those of the source. How the source made its calls: active means growth percent below 10; inactive means the rest.

Tested on: MDA-MB-468 breast
Assay: NCI-60 one-dose screen, 48 h (100 = growth as untreated, 0 = no growth, -100 = all killed)
Conditions: 10 µM unless noted

`Cc1ccc(Nc2nc3c(s2)C2=CC[C@@H]4[C@H](CC[C@]5(C)C(=O)CC[C@@H]45)[C@@]2(C)CC3)cc1` showed a growth of 32.3%.

For `C=CC[PH+](c1ccccc1)c1ccccc1.C=CC[PH+](c1ccccc1)c1ccccc1.[Cl][Pt][Cl]`, the growth was -20.5% (active).

`O=C(Nc1ccc([N+](=O)[O-])cc1)C(Cl)(Cl)Cl` gave a growth of 96.5%.

`CCC1(C)CC(CCNCc2ccccc2O)(c2ccc(C)cc2)CCO1` (centres undefined) was tested, and the growth was 110%.
